Active and inactive are the calls of the source. The calls were made as follows: active = hit-call score of the fitted dose curve at least 0.9, where 1 is the maximum; inactive = score below 0.9.

Read-out in assay [1]: Macrophage colony-stimulating factor (MCSF), CSF1 (gene 1435)
Kind of assay: BSK_hDFCGF_MCSF: BioMAP Diversity Plus: hDFCGF Assay for Macrophage colony-stimulating factor (MCSF) Biomarker Activity (AID 2283060). The note with it: primary human foreskin fibroblasts; actives raise or lower the signal. Put shortly: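 M-CSF levels read by ELISA at 24 h post-dosing in human skin fibroblasts. Parallel cultures stained with SRB assessed cytotoxicity at the same time point; response fitted in both directions against the DMSO baseline.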

A short description of assay [2]: BSK_hDFCGF_SRB: Viability Assessment in the BioMAP Diversity Plus: hDFCGF Assay (AID 2283061).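 Also: cells exposed to compound for 24 h before the read.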 The note with it: primary human foreskin fibroblasts. The gist of the method:
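Viability was read as total protein: after 10% TCA fixation, wells were stained with 0.1% sulforhodamine B and read at 560 nm. Primary human foreskin fibroblasts were dosed for 24 h, with bidirectional fitting versus DMSO.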

Read-out in assay [3]: TIMP metallopeptidase inhibitor 1 (TIMP1), TIMP1 (gene 7076)
Kind of assay: BSK_hDFCGF_TIMP1: BioMAP Diversity Plus: hDFCGF Assay for TIMP metallopeptidase inhibitor 1 (TIMP1) Biomarker Activity (AID 2283062). The note with it: primary human foreskin fibroblasts; actives raise or lower the signal. Put shortly:
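TIMP-1 measured by ELISA 24 h after chemical dosing of primary human skin fibroblasts, with gain or loss fitted relative to DMSO. Parallel SRB staining (560 nm) monitored overt cytotoxicity.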

Read-out in assay [4]: Monokine induced gamma interferon (MIG), CXCL9 (gene 4283)
Kind of assay: BSK_hDFCGF_MIG: BioMAP Diversity Plus: hDFCGF Assay for Monokine induced gamma interferon (MIG) Biomarker Activity (AID 2283063). The note with it: primary human foreskin fibroblasts; actives raise or lower the signal. The gist of the method: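 Human primary foreskin fibroblasts in the hDFCGF system, exposed to test chemical for 24 h; MIG measured by ELISA. Bidirectional curve fitting against DMSO negative control as activity baseline.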

Read-out in assay [5]: Matrix Metallopeptidase 1 (MMP1), MMP1 (gene 4312)
Kind of assay: BSK_hDFCGF_MMP1: BioMAP Diversity Plus: hDFCGF Assay for Matrix Metallopeptidase 1 (MMP1) Biomarker Activity (AID 2283064). Particulars: primary human foreskin fibroblasts; actives raise or lower the signal. The gist of the method: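 Primary human foreskin fibroblasts exposed to chemicals for 24 h; MMP1 measured by ELISA. Cytotoxicity tracked by SRB staining in parallel cultures; bidirectional fit relative to DMSO.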

Read-out in assay [6]: Vascular cell adhesion molecule 1 (VCAM1), VCAM1 (gene 7412)
Kind of assay: BSK_hDFCGF_VCAM1: BioMAP Diversity Plus: hDFCGF Assay for Vascular cell adhesion molecule 1 (VCAM1) Biomarker Activity (AID 2283065). The note with it: primary human foreskin fibroblasts; actives raise or lower the signal. The gist of the method:
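ELISA readout of VCAM-1 on human dermal fibroblast primary cultures, 24 h after chemical exposure. Gain or loss of signal fitted in both directions against DMSO baseline.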

Read-out in assay [7]: Plasminogen activator inhibitor-1 (PAI1), SERPINE1 (gene 5054)
As to the kind of experiment: BSK_hDFCGF_PAI1: BioMAP Diversity Plus: hDFCGF Assay for Plasminogen activator inhibitor-1 (PAI1) Biomarker Activity (AID 2283066). Particulars: primary human foreskin fibroblasts; actives raise or lower the signal. The gist of the method:
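Primary dermal fibroblasts (human foreskin), hDFCGF system; compound 24 h; PAI-1 by ELISA; bidirectional fit vs DMSO control.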

Read-out in assay [8]: Intercellular Adhesion Molecule 1 (ICAM1), ICAM1 (gene 3383)
Kind of assay: BSK_KF3CT_ICAM1: BioMAP Diversity Plus: KF3CT Assay for Intercellular Adhesion Molecule 1 (ICAM1) Biomarker Activity (AID 2283067). The note with it: primary human keratinocytes with fibroblasts; actives raise or lower the signal. The gist of the method: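 Cell-surface ICAM-1 was measured by ELISA 24 h after dosing primary human skin keratinocytes co-cultured with fibroblasts. Parallel SRB staining tracked overt cytotoxicity. Gain or loss of signal was fitted relative to DMSO.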

Read-out in assay [9]: Interferon-gamma inducible Protein 10 (IP10), CXCL10 (gene 3627)
Kind of assay: BSK_KF3CT_IP10: BioMAP Diversity Plus: KF3CT Assay for Interferon-gamma inducible Protein 10 (IP10) Biomarker Activity (AID 2283068). The note with it: primary human keratinocytes with fibroblasts; actives raise or lower the signal. The gist of the method:
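Human keratinocyte plus foreskin fibroblast primary co-culture exposed to test chemical for 24 h; IP-10 measured by ELISA. Concentration-response fitted bidirectionally against DMSO control as baseline.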

Assay [10] can be described thus: BSK_KF3CT_SRB: Viability Assessment in the BioMAP Diversity Plus: KF3CT Assay (AID 2283069).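 Also: total protein by sulforhodamine B staining as a cytotoxicity measure; read 24 h after compound addition.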 Particulars: primary human keratinocytes with fibroblasts. The gist of the method:
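Human keratinocyte and foreskin fibroblast co-culture exposed to chemical for 24 h. Total protein measured in parallel cultures by 0.1% sulforhodamine B staining after 10% TCA fixation, read at 560 nm; bidirectional fit relative to DMSO.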

Read-out in assay [11]: Interleukin-1 alpha (IL1a), IL1A (gene 3552)
As to the kind of experiment: BSK_KF3CT_IL1a: BioMAP Diversity Plus: KF3CT Assay for Interleukin-1 alpha (IL1a) Biomarker Activity (AID 2283070). The note with it: primary human keratinocytes with fibroblasts; actives raise or lower the signal. Put shortly:
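Primary human keratinocyte plus foreskin fibroblast co-culture, dosed and measured at 24 h in 96-well plates. IL-1a level quantified by ELISA; bidirectional fit relative to DMSO.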

Read-out in assay [12]: TIMP metallopeptidase inhibitor 2 (TIMP2), TIMP2 (gene 7077)
As to the kind of experiment: BSK_KF3CT_TIMP2: BioMAP Diversity Plus: KF3CT Assay for TIMP metallopeptidase inhibitor 2 (TIMP2) Biomarker Activity (AID 2283071). Particulars: primary human keratinocytes with fibroblasts; actives raise or lower the signal. Put shortly: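 Cells: human keratinocytes co-cultured with foreskin fibroblasts. Treat with chemical, 24 h. Measure TIMP-2 by ELISA; fit curves bidirectionally vs DMSO baseline.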

Read-out in assay [13]: C-C motif chemokine 2 (Homo sapiens) (UniProt P13500)
Kind of assay: BSK_KF3CT_MCP1: BioMAP Diversity Plus: KF3CT Assay for Monocyte Chemoattractant Protein 1 (MCP1/CCL2) Biomarker Activity (AID 2283073). Particulars: primary human keratinocytes with fibroblasts; actives raise or lower the signal. The gist of the method:
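ELISA read-out of MCP-1, 24 h post-dose, in primary human skin keratinocytes co-cultured with fibroblasts. Parallel SRB staining monitors cytotoxicity; changes fitted both directions relative to DMSO.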

Read-out in assay [14]: urokinase plasminogen activator (uPA), PLAU (gene 5328)
As to the kind of experiment: BSK_KF3CT_uPA: BioMAP Diversity Plus: KF3CT Assay for urokinase plasminogen activator (uPA) Biomarker Activity (AID 2283075). The note with it: primary human keratinocytes with fibroblasts; actives raise or lower the signal. The gist of the method: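 Primary human keratinocyte/foreskin fibroblast co-culture exposed to chemical; uPA measured by ELISA at 24 h. Bidirectional fit versus DMSO, with parallel SRB total-protein staining for cytotoxicity.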

Read-out in assay [15]: CD40, CD40 (gene 958)
Kind of assay: BSK_LPS_CD40: BioMAP Diversity Plus: LPS Assay for CD40 Biomarker Activity (AID 2283076). The note with it: primary human HUVEC with PBMC; actives raise or lower the signal. The gist of the method: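 In the LPS system of human endothelial cells with peripheral blood mononuclear cells, CD40 levels were read by ELISA 24 h post-treatment. Signal changes in either direction were fitted against the DMSO baseline, with parallel SRB protein staining.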

Read-out in assay [16]: E-selectin (Homo sapiens) (UniProt P16581)
Kind of assay: BSK_LPS_Eselectin: BioMAP Diversity Plus: LPS Assay for Eselectin Biomarker Activity (AID 2283077). The note with it: primary human HUVEC with PBMC; actives raise or lower the signal. Put shortly: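 E-selectin ELISA on LPS-stimulated endothelial cell/PBMC co-cultures, read 24 h post-treatment; gains and losses fitted against DMSO. Parallel SRB staining (0.1% SRB after 10% TCA fixation, 560 nm) flags overt cytotoxicity.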

Read-out in assay [17]: Interleukin-8 (IL8), CXCL8 (gene 3576)
Kind of assay: BSK_LPS_IL8: BioMAP Diversity Plus: LPS Assay for Interleukin-8 (IL8) Biomarker Activity (AID 2283078). The note with it: primary human HUVEC with PBMC; actives raise or lower the signal. Put shortly:
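ELISA read-out of IL-8 after 24 h chemical treatment of LPS-activated endothelial/PBMC human primary co-cultures. Changes either up or down relative to DMSO; overt cytotoxicity checked by sulforhodamine B staining in parallel wells.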

Assay [18] in a line: BSK_LPS_SRB: Viability Assessment in the BioMAP Diversity Plus: LPS Assay (AID 2283079).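 Also: total protein by sulforhodamine B absorbance as a cytotoxicity measure; measured one day after compound addition.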 The note with it: primary human HUVEC with PBMC. Put shortly: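 SRB viability endpoint: cells fixed with 10% TCA, stained with 0.1% SRB, read at 560 nm, 24 h post-dose. HUVEC/PBMC co-culture; signal change in either direction scored relative to DMSO.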
Read-out in assay [19]: Interleukin-1 alpha (IL1a), IL1A (gene 3552)
As to the kind of experiment: BSK_LPS_IL1a: BioMAP Diversity Plus: LPS Assay for Interleukin-1 alpha (IL1a) Biomarker Activity (AID 2283080). Particulars: primary human HUVEC with PBMC; actives raise or lower the signal. Put shortly: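 Readout is IL-1a level by ELISA, 24 h post-dose, fitted as gain or loss relative to DMSO. System: LPS-activated human primary co-culture of vascular endothelium and peripheral blood mononuclear cells, with parallel SRB total-protein cytotoxicity.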

E-selectin (Homo sapiens), sequence (P16581 whole entry, looked up): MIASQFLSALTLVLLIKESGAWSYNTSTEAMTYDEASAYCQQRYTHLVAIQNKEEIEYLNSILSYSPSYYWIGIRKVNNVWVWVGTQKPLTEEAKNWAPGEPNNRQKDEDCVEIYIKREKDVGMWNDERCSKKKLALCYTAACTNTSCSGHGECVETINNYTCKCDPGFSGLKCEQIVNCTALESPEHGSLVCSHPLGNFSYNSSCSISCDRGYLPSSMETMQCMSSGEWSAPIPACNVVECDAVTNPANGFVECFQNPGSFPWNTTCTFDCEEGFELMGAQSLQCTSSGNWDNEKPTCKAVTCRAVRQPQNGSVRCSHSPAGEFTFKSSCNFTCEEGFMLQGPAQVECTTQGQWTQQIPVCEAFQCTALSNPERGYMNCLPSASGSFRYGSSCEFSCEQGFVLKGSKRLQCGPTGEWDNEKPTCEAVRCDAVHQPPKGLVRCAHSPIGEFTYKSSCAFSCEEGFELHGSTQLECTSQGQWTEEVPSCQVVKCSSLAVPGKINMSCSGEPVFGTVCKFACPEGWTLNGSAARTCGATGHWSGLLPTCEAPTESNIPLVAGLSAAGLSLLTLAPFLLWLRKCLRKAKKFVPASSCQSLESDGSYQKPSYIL

For the molecule `FC(F)(F)C(F)(F)C(F)(F)C(F)(F)C(F)(F)C(F)(F)C(F)(F)C(F)(F)CCS`, the outcome in assay [1], in [2], in assay [3], in [4], in assay [5] and in assay [6] was inactive. The result in assay [7], in assay [8], in assay [9], in [10], in assay [11] and in [12] was inactive. Besides, the result in assay [13], in [14], in assay [15], in assay [16], in assay [17] and in assay [18] was inactive. Further, in [19], the outcome was inactive.

As to `CC(CCl)OP(=O)(OC(C)CCl)OC(C)CCl` (configuration not stated), the result in assay [1], in assay [2], in assay [3], in [4], in assay [5] and in [6] was inactive. In addition, the result in [8], in [9], in assay [10], in [11], in assay [12] and in assay [13] was inactive. Besides, the outcome in assay [14], in [15], in [16], in assay [17] and in assay [18] was inactive. Further, in assay [7], the AC50 was 15.9 nM (active).

`C=C(C)C(=O)OCC(F)(F)C(F)(F)C(F)(F)F`: the outcome in assay [1], in assay [2], in assay [3], in assay [4], in assay [5] and in assay [6] was inactive. For the same molecule, the result in assay [7], in assay [8], in assay [9], in assay [10], in assay [11] and in assay [12] was inactive. Also, the result in [13], in assay [14], in [15], in [16], in assay [17] and in [18] was inactive. For the same molecule, in [19], the result was inactive.

Consider `CCCCCCCCC(F)(F)C(F)(F)C(F)(F)C(F)(F)C(F)(F)C(F)(F)F`, for which the outcome in assay [1], in [2], in [3], in assay [4], in assay [5] and in assay [6] was inactive. Besides, the result in [7], in assay [8], in [9], in assay [10], in assay [11] and in assay [12] was inactive. Further, the outcome in assay [13], in assay [14], in [15], in assay [16], in assay [17] and in assay [18] was inactive.

Take `O=C(CC(=O)C(F)(F)C(F)(F)F)C(F)(F)F`: the result in [1], in assay [2], in [3], in [4], in assay [5] and in [6] was inactive. The outcome in [7], in assay [8], in [9], in assay [10], in assay [11] and in assay [12] was inactive. Besides, the outcome in assay [13], in assay [14], in assay [15], in assay [16], in assay [17] and in assay [18] was inactive.

The values above are taken from PubChem BioAssay (EPA / NIEHS).
